About 8,800 targets were measured; listed, in parts, are those with a hit and a random draw of the rest. About 0.5% of all pairs of compound and target were hits.
Columns and labels:
Assay in all cases: log2 fold change, soluble protein after heating vs DMSO (PISA); higher = thermal stabilisation; K562 lysate, 10 uM; active = over 0.2 and 3.5 SD of the protein, either way, in both replicates (recomputed)
[1] = compound: C=CC(=O)N1CCC[C@@H](n2nc(-c3ccc(Oc4ccccc4)cc3)c3c(N)ncnc32)C1 [ibrutinib]
In short: (§1)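 Soluble protein was defined as the supernatant remaining after 21,000xg for 90 min, following pooling of heated aliquots and adjustment to 0.5% NP-40 at 4°C. Before that, crude K562 extract at 1 mg/mL protein in PBS pH 7.4 with 1 mM MgCl2 was treated with 10 μM compound for 30 min and heated for 3 min across 48°C-58°C. Quantification used TMTpro 16plex LC-MS/MS with channel sums equalised, and values are log-two fold changes in thermal stability relative to solvent controls from duplicates.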

[2] = compound: CC(=O)c1cnc2ccc(-c3cc(Cl)c(O)c(Cl)c3)nc2c1N[C@H]1CC[C@H](CN(C)C)CC1
In short: as §1

[3] = compound: CC(C)(C)Cn1c(N)nc2ccc(-c3[nH]c(C(C)(C)C)nc3-c3ccc(F)cc3)nc21 [ralimetinib]
In short: as §1

[4] = compound: CC(C)(O)CC(=O)NCCn1ccc2ncnc(Nc3ccc(Oc4cccc(C(F)(F)F)c4)c(Cl)c3)c21
In short: as §1

[5] = compound: CC(C)C1=C2N=C(C=C(N2N=C1)NCC3=CC=CC=C3)NCCCCCCN
In short: as §1

[6] = compound: CC1=C(C(CC(=O)N1)C2=CC=C(C=C2)C(F)(F)F)C(=O)NC3=C(C=C4C(=C3)C=NN4)F
In short: as §1

[7] = compound: CC1=C(C2=C(C=C1)C(=O)C3=CC=CC=C3N2CCCN)C
In short: as §1

[8] = compound: CC1=C(C=C(C=C1)NC(=O)C2=CC(=CC=C2)C(C)(C)C#N)NC3=CC4=C(C=C3)N=CN(C4=O)C
In short: as §1

[9] = compound: CC1=C(C=C(C=C1)NC(=O)C2=CC(=CC=C2)N(C)C)NC(=O)C3=CC=C(C=C3)O
In short: as §1

[10] = compound: CC1=CC=C(C=C1)SC2=C3C=C(SC3=CN=C2)C(=O)N
In short: as §1

[11] = compound: CCCS(=O)(=O)Nc1ccc(F)c(C(=O)c2c[nH]c3ncc(-c4ccc(Cl)cc4)cc23)c1F [vemurafenib]
In short: as §1

[12] = compound: CCCS(=O)(=O)Nc1ccc(F)c(C(=O)c2c[nH]c3ncc(Cl)cc23)c1F
In short: as §1

[13] = compound: CCN(CCCOc1ccc2c(Nc3cc(CC(=O)Nc4cccc(F)c4)[nH]n3)ncnc2c1)CCOP(=O)(O)O [barasertib]
In short: as §1

[14] = compound: CC[C@@H]1C(=O)N(C)c2cnc(Nc3ccc(C(=O)NC4CCN(C)CC4)cc3OC)nc2N1C1CCCC1
In short: as §1

[15] = compound: CC[C@@H]1C(=O)N(C)c2cnc(Nc3ccc(C(=O)N[C@H]4CC[C@H](N5CCN(CC6CC6)CC5)CC4)cc3OC)nc2N1C(C)C [volasertib]
In short: as §1

[16] = compound: CCn1c(C(=O)N(C2CC2)C2CC2)cc2c3c(ncn3C)c(Nc3cc(C)n(C)n3)nc21
In short: as §1

[17] = compound: CCn1cc(-c2ccnc3[nH]c(-c4cccc(CN(C)C)c4)cc23)c(-c2ccc(NC(=O)N(C)C)cc2)n1
In short: as §1

[18] = compound: CN1CCC(CNc2ccc3ncc(-c4cccc(OC(F)(F)F)c4)n3n2)CC1
In short: as §1

[19] = compound: CN1CCN(CCOc2cc(OC3CCOCC3)c3c(Nc4c(Cl)ccc5c4OCO5)ncnc3c2)CC1 [saracatinib]
In short: as §1

[20] = compound: CN1CCN(c2nc(C3=C(c4c[nH]c5ccccc45)C(=O)NC3=O)c3ccccc3n2)CC1 [sotrastaurin]
In short: as §1

Measured: log2 fold change

ROCK1 (UniProt Q13464)
Chain of UniProt Q13464 (Q13464 whole entry, looked up): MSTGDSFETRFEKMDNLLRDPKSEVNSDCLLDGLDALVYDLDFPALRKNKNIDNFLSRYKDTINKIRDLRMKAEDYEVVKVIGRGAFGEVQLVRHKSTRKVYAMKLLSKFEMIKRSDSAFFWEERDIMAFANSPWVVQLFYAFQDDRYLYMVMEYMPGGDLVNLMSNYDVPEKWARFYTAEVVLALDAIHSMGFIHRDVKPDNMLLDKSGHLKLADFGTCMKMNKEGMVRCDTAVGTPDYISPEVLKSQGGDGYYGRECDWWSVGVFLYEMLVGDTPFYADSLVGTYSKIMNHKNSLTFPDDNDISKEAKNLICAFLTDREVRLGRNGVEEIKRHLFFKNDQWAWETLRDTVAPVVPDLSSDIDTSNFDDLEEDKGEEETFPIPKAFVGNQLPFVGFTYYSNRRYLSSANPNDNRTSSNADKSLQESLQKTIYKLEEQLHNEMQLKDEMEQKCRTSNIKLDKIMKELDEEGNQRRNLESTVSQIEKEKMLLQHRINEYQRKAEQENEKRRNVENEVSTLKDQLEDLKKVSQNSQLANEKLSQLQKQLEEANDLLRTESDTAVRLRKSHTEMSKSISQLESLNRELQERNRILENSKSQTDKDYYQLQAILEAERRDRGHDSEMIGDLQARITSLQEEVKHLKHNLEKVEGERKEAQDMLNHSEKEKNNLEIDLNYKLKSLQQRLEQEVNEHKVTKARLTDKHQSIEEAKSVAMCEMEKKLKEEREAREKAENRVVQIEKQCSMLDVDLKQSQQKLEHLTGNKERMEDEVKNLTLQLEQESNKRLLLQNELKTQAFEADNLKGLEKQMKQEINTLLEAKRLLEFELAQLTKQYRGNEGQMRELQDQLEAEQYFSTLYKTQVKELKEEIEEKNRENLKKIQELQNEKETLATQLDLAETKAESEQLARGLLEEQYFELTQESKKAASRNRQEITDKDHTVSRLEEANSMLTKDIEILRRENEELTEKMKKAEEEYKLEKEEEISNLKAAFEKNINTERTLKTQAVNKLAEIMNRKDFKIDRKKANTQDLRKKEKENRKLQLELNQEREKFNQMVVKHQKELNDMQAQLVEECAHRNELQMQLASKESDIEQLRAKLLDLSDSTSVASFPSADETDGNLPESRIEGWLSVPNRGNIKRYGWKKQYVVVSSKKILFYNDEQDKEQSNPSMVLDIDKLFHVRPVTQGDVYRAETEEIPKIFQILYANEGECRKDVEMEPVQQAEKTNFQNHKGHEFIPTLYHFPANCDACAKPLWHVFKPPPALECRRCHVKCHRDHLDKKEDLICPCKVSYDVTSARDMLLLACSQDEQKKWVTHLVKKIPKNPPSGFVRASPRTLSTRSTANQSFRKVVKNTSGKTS
inactive: [1] -0.002 | [2] -0.027 | [3] -0.005 | [4] -0.021 | [5] -0.003 | [6] 0.096 | [7] -0.041 | [8] 0.006 | [9] 0.024 | [10] 0.002 | [11] 0.014 | [12] 0.004 | [13] 0.004 | [14] 0.018 | [15] -0.045 | [16] 0.001 | [17] -0.017 | [18] 0.025 | [19] -0.017 | [20] 0.015

RPAP1 (UniProt Q9BWH6)
inactive: [1] -0.016 | [2] 0.049 | [3] 0.02 | [4] -0.015 | [5] -0.037 | [6] 0.011 | [7] -0.002 | [8] -0.013 | [9] 0.007 | [10] -0.033 | [11] -0.008 | [12] -0.012 | [13] 0.012 | [14] -0.028 | [15] -0.053 | [16] 0 | [17] -0.031 | [18] 0.008 | [19] 0.02 | [20] 0.01

SEC24D isoform 2 (UniProt O94855)
Chain of UniProt O94855 (O94855 whole entry, looked up): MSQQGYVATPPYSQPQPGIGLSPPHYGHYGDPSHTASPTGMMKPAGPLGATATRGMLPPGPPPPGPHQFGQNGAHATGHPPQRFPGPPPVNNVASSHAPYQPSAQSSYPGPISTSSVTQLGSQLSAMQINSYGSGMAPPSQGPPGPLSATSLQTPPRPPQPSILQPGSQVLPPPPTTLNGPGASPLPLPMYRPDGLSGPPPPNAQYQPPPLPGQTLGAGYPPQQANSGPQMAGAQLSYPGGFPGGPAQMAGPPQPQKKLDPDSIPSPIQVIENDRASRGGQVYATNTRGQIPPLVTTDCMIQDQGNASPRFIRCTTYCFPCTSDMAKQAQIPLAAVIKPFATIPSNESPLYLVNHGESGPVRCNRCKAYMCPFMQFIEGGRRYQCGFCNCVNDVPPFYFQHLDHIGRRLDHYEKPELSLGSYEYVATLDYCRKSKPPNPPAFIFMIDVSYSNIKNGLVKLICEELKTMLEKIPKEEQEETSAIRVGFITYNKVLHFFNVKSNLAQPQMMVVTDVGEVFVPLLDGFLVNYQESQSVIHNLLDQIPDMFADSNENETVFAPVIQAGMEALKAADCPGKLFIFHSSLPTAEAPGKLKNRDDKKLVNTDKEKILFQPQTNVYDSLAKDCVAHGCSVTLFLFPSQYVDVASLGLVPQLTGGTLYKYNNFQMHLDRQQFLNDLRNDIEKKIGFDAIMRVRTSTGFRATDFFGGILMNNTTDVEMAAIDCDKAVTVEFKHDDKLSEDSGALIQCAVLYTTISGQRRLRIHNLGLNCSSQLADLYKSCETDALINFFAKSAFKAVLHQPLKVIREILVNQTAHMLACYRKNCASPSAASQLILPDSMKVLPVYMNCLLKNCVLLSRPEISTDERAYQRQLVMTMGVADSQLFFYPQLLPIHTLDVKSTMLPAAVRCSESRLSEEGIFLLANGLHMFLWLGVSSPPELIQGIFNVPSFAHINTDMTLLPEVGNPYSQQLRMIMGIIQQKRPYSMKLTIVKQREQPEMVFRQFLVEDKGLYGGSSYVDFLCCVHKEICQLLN
inactive: [1] 0.005 | [2] -0.024 | [3] 0.01 | [4] -0.018 | [5] 0 | [6] -0.009 | [7] -0.011 | [8] 0.019 | [9] -0.035 | [10] 0.023 | [11] -0.039 | [12] 0.027 | [13] -0.002 | [14] -0.032 | [15] -0.032 | [16] -0.011 | [17] -0.001 | [18] -0.009 | [19] 0.005 | [20] -0.025

RPS6KB1 (UniProt P23443)
Chain of UniProt P23443 (P23443 whole entry, looked up): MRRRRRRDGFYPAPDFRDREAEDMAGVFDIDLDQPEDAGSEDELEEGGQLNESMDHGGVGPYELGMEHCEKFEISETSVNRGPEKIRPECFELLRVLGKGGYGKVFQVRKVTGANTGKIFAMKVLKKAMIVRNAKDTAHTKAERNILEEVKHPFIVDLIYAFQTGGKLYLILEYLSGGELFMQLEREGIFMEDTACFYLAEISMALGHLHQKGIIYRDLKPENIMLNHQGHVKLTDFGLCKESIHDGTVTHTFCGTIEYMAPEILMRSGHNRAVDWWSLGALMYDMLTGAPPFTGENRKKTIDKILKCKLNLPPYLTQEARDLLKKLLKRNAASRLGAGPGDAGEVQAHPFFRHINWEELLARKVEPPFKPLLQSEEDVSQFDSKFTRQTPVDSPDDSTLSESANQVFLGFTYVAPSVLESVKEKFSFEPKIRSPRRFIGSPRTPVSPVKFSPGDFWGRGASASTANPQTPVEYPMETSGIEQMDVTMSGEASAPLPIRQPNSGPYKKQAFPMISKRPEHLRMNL
inactive: [1] 0.024 | [3] 0.026 | [4] 0.007 | [5] -0.027 | [6] 0 | [7] 0.01 | [8] -0.029 | [9] -0.01 | [10] -0.001 | [11] -0.052 | [12] -0.001 | [13] 0.068 | [14] -0.109 | [15] -0.041 | [16] 0.078 | [17] -0.155 | [18] 0.185 | [19] -0.022 | [20] 0.074
active: [2] 0.355

SEC62 (UniProt Q99442)
active: [17] 0.373
inactive: [1] 0.002 | [2] -0.027 | [3] -0.032 | [4] -0.058 | [5] 0.02 | [6] 0.013 | [7] -0.006 | [8] 0.022 | [9] 0.002 | [10] -0.015 | [11] -0.024 | [12] 0.039 | [13] 0.027 | [14] 0.017 | [15] 0.011 | [16] 0 | [18] -0.12 | [19] -0.011 | [20] -0.04

RAD51C (UniProt O43502)
Chain of UniProt O43502 (O43502 whole entry, looked up): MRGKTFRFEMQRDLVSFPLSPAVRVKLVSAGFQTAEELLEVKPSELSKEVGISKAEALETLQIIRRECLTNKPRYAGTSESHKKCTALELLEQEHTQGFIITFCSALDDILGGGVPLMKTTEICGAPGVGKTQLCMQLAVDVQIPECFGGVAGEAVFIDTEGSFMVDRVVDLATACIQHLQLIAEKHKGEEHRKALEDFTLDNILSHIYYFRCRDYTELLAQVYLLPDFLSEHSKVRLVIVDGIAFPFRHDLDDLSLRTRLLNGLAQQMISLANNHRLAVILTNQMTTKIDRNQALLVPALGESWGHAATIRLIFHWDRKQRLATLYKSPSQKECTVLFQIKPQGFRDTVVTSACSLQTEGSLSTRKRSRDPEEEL
inactive: [1] -0.015 | [2] 0.055 | [3] 0.044 | [4] 0.009 | [5] 0.067 | [6] -0.015 | [7] -0.039 | [8] 0 | [9] -0.037 | [10] -0.051 | [11] -0.067 | [12] -0.01 | [13] -0.011 | [14] -0.017 | [15] 0.046 | [16] -0.038 | [17] -0.027 | [18] 0.027 | [19] 0.01 | [20] 0.027

RASA2 (UniProt Q15283)
Chain of UniProt Q15283 (Q15283 whole entry, looked up): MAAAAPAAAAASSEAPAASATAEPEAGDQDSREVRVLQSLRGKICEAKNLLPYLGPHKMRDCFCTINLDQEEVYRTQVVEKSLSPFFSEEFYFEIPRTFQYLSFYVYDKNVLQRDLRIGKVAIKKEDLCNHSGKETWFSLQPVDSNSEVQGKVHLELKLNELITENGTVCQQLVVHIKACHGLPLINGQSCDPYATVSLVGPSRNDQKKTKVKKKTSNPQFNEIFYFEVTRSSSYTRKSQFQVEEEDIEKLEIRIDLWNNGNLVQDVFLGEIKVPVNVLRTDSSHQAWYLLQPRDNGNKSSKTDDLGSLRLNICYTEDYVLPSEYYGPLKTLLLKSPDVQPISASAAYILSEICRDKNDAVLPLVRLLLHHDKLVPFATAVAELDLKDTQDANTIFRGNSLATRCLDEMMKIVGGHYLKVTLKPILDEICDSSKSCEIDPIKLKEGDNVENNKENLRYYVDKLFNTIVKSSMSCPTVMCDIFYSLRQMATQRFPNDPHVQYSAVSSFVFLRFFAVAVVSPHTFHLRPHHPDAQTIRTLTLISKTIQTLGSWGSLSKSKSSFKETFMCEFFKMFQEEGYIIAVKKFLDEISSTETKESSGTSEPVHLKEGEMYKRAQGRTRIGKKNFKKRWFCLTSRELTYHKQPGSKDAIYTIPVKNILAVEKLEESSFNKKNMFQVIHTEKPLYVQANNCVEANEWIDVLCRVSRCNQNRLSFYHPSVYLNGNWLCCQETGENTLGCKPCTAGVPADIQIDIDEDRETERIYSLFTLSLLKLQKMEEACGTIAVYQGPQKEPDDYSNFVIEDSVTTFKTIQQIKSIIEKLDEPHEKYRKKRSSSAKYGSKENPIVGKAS
inactive: [1] 0.034 | [2] -0.011 | [3] 0.006 | [4] -0.038 | [5] 0.014 | [6] 0.023 | [7] 0.004 | [8] 0.033 | [9] 0.019 | [10] -0.013 | [11] 0.069 | [12] 0.025 | [13] -0.02 | [14] -0.055 | [15] -0.018 | [16] 0.02 | [17] -0.028 | [18] -0.013 | [19] 0.068 | [20] -0.017

RPL8 (UniProt P62917)
inactive: [1] 0.031 | [2] 0.007 | [3] 0.01 | [4] -0.002 | [5] -0.008 | [6] 0.012 | [7] -0.045 | [8] -0.076 | [9] -0.013 | [10] 0.011 | [11] -0.055 | [12] 0.013 | [13] -0.042 | [14] -0.09 | [15] -0.012 | [16] 0.021 | [17] 0.208 | [18] -0.014 | [19] -0.009 | [20] -0.038

RPS29 (UniProt P62273)
active: [17] 1.01
inactive: [1] 0.002 | [2] 0.025 | [3] -0.138 | [4] 0.03 | [5] -0.109 | [6] 0.086 | [7] -0.093 | [8] -0.108 | [9] -0.068 | [10] 0.058 | [11] -0.005 | [12] 0.039 | [13] -0.034 | [14] -0.028 | [15] 0.078 | [16] 0.109 | [18] -0.262 | [19] -0.007 | [20] -0.133

SCAF1 (UniProt Q9H7N4)
inactive: [1] 0.219 | [2] -0.054 | [3] -0.025 | [4] 0.171 | [5] 0.042 | [6] 0.065 | [7] -0.06 | [8] 0.056 | [9] 0.056 | [10] 0.002 | [11] 0.027 | [12] 0.093 | [13] 0.079 | [14] 0.089 | [15] -0.114 | [16] 0.05 | [17] -0.041 | [18] 0.008 | [19] 0.009 | [20] -0.029

SCCPDH (UniProt Q8NBX0)
Chain of UniProt Q8NBX0 (Q8NBX0 whole entry, looked up): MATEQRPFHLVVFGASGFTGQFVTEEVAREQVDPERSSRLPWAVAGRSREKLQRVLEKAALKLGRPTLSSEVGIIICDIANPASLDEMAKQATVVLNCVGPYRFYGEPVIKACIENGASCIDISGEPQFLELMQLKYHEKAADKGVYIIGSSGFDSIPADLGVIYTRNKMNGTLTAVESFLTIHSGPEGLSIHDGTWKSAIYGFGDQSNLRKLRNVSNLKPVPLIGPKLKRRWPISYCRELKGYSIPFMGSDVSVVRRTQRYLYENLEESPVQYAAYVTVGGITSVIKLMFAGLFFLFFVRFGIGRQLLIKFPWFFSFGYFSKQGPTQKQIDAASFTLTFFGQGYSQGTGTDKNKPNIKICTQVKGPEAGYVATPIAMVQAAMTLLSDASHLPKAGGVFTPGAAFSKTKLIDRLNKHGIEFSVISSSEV
inactive: [1] 0.155 | [2] -0.042 | [3] 0.083 | [4] 0.112 | [5] 0.122 | [6] -0.017 | [7] -0.068 | [8] 0.055 | [9] -0.098 | [10] 0.187 | [11] -0.013 | [12] -0.054 | [13] 0.118 | [14] 0.128 | [15] 0.055 | [16] -0.107 | [17] -0.12 | [18] 0.233 | [19] -0.092 | [20] 0.094

RNF123 (UniProt Q5XPI4)
inactive: [1] 0.028 | [2] 0.017 | [3] 0.029 | [4] -0.042 | [5] -0.003 | [6] -0.02 | [7] 0.001 | [8] 0.027 | [9] -0.016 | [10] 0.022 | [11] 0.034 | [12] 0.003 | [13] 0.019 | [14] -0.009 | [15] -0.048 | [16] 0.035 | [17] -0.045 | [18] 0.004 | [19] -0.006 | [20] 0.03

RBM23 isoform 2 (UniProt Q86U06)
Chain of UniProt Q86U06 (Q86U06 whole entry, looked up): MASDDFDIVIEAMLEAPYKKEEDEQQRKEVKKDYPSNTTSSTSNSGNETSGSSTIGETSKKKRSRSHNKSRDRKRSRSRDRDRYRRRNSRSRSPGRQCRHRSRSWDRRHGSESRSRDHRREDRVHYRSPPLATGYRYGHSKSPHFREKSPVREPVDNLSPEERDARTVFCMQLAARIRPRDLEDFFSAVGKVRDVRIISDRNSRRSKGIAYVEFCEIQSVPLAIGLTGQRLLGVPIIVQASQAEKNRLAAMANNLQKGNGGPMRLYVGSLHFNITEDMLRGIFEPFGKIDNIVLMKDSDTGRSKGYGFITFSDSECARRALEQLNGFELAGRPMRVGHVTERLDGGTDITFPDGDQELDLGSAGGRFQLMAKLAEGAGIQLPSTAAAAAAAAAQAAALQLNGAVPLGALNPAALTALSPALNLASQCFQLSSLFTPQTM
inactive: [1] -0.125 | [2] -0.014 | [3] 0.041 | [4] -0.096 | [5] 0.081 | [6] 0.151 | [7] -0.122 | [8] 0.112 | [9] -0.022 | [10] 0.05 | [11] 0.2 | [12] 0.02 | [13] 0.234 | [14] -0.153 | [15] -0.011 | [16] 0.058 | [17] -0.01 | [18] -0.143 | [19] 0.064 | [20] 0.131

RAI14 isoform 2 (UniProt Q9P0K7)
inactive: [1] -0.019 | [2] -0.007 | [3] -0.011 | [4] -0.01 | [5] -0.004 | [6] 0.017 | [7] -0.024 | [8] 0.01 | [9] 0.024 | [10] 0.001 | [11] 0.001 | [12] 0.066 | [13] 0.061 | [14] -0.019 | [15] 0.005 | [16] 0 | [17] 0.045 | [18] -0.011 | [19] 0.031 | [20] 0.026

RELN (UniProt P78509)
active: [2] -0.237
inactive: [1] 0.011 | [3] 0.011 | [4] -0.038 | [5] -0.039 | [6] -0.01 | [7] 0 | [8] -0.002 | [9] 0.041 | [10] 0.09 | [11] 0.043 | [12] -0.098 | [13] 0.004 | [14] 0.024 | [15] -0.019 | [16] 0.021 | [17] -0.024 | [18] 0.152 | [19] 0.035 | [20] 0.02

RASA3 (UniProt Q14644)
inactive: [1] 0 | [2] -0.031 | [3] -0.012 | [4] -0.054 | [5] 0.02 | [6] -0.048 | [7] 0.031 | [8] -0.026 | [9] -0.018 | [10] -0.078 | [11] -0.008 | [12] 0.009 | [13] 0.107 | [14] -0.1 | [15] -0.082 | [16] -0.058 | [17] 0.105 | [18] 0.298 | [19] -0.003 | [20] 0.048

Reference: the supplement of paper PMC10849652
